Holding throughout (assay): NCI-60 one-dose screen, 48 h (100 = growth as untreated, 0 = no growth, -100 = all killed)
The test system of one assay is HCT-15 colon. The settings on record: 10 µM unless noted.
The test system of another assay is HT29 colon. The settings on record: 10 µM unless noted.
The next assay concerns SNB-75 CNS. As to conditions: 10 µM unless noted.
The next assay deals with SNB-19 CNS. As to conditions: 10 µM unless noted.
The subject of a further assay is U251 CNS. The settings on record: 10 µM unless noted.
Another assay has as its system PC-3 prostate. The settings on record: 10 µM unless noted.
The next assay deals with SK-MEL-5 melanoma. The settings on record: 10 µM unless noted.
Another assay concerns LOX IMVI melanoma. The settings on record: 10 µM.
The test system of the next assay is SK-MEL-2 melanoma. The settings on record: 10 µM unless noted.
The subject of the next assay is EKVX NSCLC. As to conditions: 10 µM unless noted.
Another assay deals with SN12C renal. As to conditions: 10 µM unless noted.
In another assay the test system is UO-31 renal. As to conditions: 10 µM unless noted.
Another assay relates to TK-10 renal. As to conditions: 10 µM unless noted.
The next assay has as its system ACHN renal. The settings on record: 10 µM unless noted.
The subject of the next assay is CAKI-1 renal. As to conditions: 10 µM unless noted.
The next assay relates to A498 renal. The settings on record: 10 µM unless noted.
In a further assay the test system is CCRF-CEM leukemia. As to conditions: 10 µM unless noted.
Another assay has as its system MOLT-4 leukemia. The settings on record: 10 µM unless noted.
The subject of a further assay is SK-MEL-28 melanoma. As to conditions: 10 µM unless noted.

The source of these data is PubChem BioAssay (NCI).

About 83,000 compounds went through this panel and 20% of them were active in at least one assay; those are over-represented in the sample as a whole.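 Activity criterion: percent growth below 10, measured after cells in 96-well plates were exposed to a single compound concentration for 48 hours.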 Unmarked numbers belong to inactive results. Active and inactive are the calls of the source.

Turning to `COc1ccc2c(ccc[n+]2C)c1`, the growth in the assay on HCT-15 colon was 93.5%; with HT29 colon, 93%; with SNB-75 CNS, 78.3%; in the assay on SNB-19 CNS, 101%; in the assay on U251 CNS, 96.7%; in the assay with PC-3 prostate, 119%. Moreover, the growth is 103% in the assay on SK-MEL-5 melanoma; 105% in the assay with LOX IMVI melanoma; 103% in the assay with SK-MEL-2 melanoma; 84.7% in the assay with EKVX NSCLC; 104% in the assay on SN12C renal; 86.5% in the assay with UO-31 renal. In addition, the growth with TK-10 renal was 102%; in the assay with ACHN renal, 98.5%; with CAKI-1 renal, 96.4%; with A498 renal, 107%; with CCRF-CEM leukemia, 98.3%; in the assay with MOLT-4 leukemia it was 111%.
On to `CCCCOC(=O)c1ccccc1O`, for which the growth in the assay with HCT-15 colon was 104%; with HT29 colon, 111%; in the assay on SNB-75 CNS it was 85.9%; in the assay on SNB-19 CNS it was 102%; in the assay with U251 CNS, 100%; with PC-3 prostate, 101%. The growth was 104% in the assay on SK-MEL-5 melanoma; 100% in the assay with LOX IMVI melanoma; 161% in the assay with SK-MEL-2 melanoma; 106% in the assay with EKVX NSCLC; 107% in the assay with SN12C renal; 99.2% in the assay on UO-31 renal. In addition, the growth was 115% in the assay on TK-10 renal; 104% in the assay on ACHN renal; 107% in the assay on CAKI-1 renal; 129% in the assay with A498 renal; -71.6% (active) in the assay with CCRF-CEM leukemia; 117% with MOLT-4 leukemia.
Consider `O=[n+]1ccn([O-])c2ccccc21`, for which the growth in the assay with HCT-15 colon was 110%; in the assay on HT29 colon, 108%; in the assay with SNB-75 CNS, 92%; in the assay on SNB-19 CNS, 102%; with U251 CNS, 100%; in the assay with PC-3 prostate, 92.1%. Besides, the growth was 93.2% in the assay with SK-MEL-5 melanoma; 97.4% with LOX IMVI melanoma; 108% in the assay with SK-MEL-28 melanoma; 120% in the assay with SK-MEL-2 melanoma; 104% in the assay on EKVX NSCLC; 97.4% with SN12C renal. Also, the growth is 88.6% with UO-31 renal; 98.3% with TK-10 renal; 96.2% with CAKI-1 renal; 81% in the assay on A498 renal; 17.7% in the assay on CCRF-CEM leukemia; 102% with MOLT-4 leukemia.
`O=C(Nc1ccc([N+](=O)[O-])cc1)C(=O)Nc1ccc([N+](=O)[O-])cc1`: the growth in the assay on HCT-15 colon was 101%; in the assay with HT29 colon it was 91.5%; in the assay on SNB-75 CNS, 116%; in the assay with SNB-19 CNS, 99.6%; in the assay with U251 CNS it was 81.2%; in the assay on PC-3 prostate, 90.5%. The growth in the assay with SK-MEL-5 melanoma is 100%; in the assay with LOX IMVI melanoma, 94.9%; with SK-MEL-28 melanoma, 115%; in the assay with SK-MEL-2 melanoma, 97%; with EKVX NSCLC, 103%; in the assay with SN12C renal, 102%. Moreover, the growth with UO-31 renal was 89.1%; with TK-10 renal it was 98.5%; with ACHN renal, 107%; in the assay on CAKI-1 renal, 98.1%; in the assay on CCRF-CEM leukemia, 101%; with MOLT-4 leukemia it was 101%.
Turning to `C/C(=N\Nc1ccc([N+](=O)[O-])cc1[N+](=O)[O-])c1ccc(Br)cc1`, the growth with HCT-15 colon was 97.5%; in the assay on HT29 colon it was 92.2%; in the assay with SNB-75 CNS, 104%; in the assay with SNB-19 CNS, 97.8%; with U251 CNS, 92.2%; with PC-3 prostate, 91.2%. The growth was 100% in the assay with SK-MEL-5 melanoma; 95.8% in the assay on LOX IMVI melanoma; 107% in the assay on SK-MEL-28 melanoma; 97.4% with SK-MEL-2 melanoma; 96.4% in the assay with EKVX NSCLC; 96.2% in the assay with SN12C renal. Moreover, the growth was 85% with UO-31 renal; 105% in the assay with TK-10 renal; 105% in the assay on ACHN renal; 98.1% with CAKI-1 renal; 102% in the assay with A498 renal; 96.5% in the assay with CCRF-CEM leukemia. Also, the growth in the assay with MOLT-4 leukemia was 104%.
With `OCC1CCC(O)C(CO)N1` (stereo not given), the growth in the assay with HCT-15 colon is 94.1%; in the assay with HT29 colon, 108%; in the assay with SNB-75 CNS it was 70.2%; in the assay on SNB-19 CNS, 105%; in the assay with U251 CNS, 100%; in the assay with PC-3 prostate, 95%. Moreover, the growth in the assay on SK-MEL-5 melanoma is 108%; in the assay with LOX IMVI melanoma, 100%; with SK-MEL-28 melanoma it was 96.3%; in the assay on SK-MEL-2 melanoma it was 129%; in the assay with EKVX NSCLC, 92.3%; in the assay on SN12C renal, 103%. For the same molecule, the growth was 90.8% in the assay on UO-31 renal; 121% with TK-10 renal; 100% in the assay with ACHN renal; 91.5% in the assay with A498 renal; 106% with MOLT-4 leukemia.
As to `CC(=O)Nc1ccc(C(=O)c2ccc(S(=O)(=O)Nc3ccccc3)cc2)cc1`, the growth in the assay on HCT-15 colon is 104%; with HT29 colon, 96.7%; with SNB-75 CNS it was 78.1%; in the assay with SNB-19 CNS, 80.3%; in the assay on U251 CNS it was 91.9%; with PC-3 prostate it was 87.2%. Moreover, the growth with SK-MEL-5 melanoma is 89.8%; in the assay with LOX IMVI melanoma it was 91.6%; in the assay with SK-MEL-28 melanoma, 114%; in the assay with SK-MEL-2 melanoma it was 80.6%; with EKVX NSCLC it was 105%; with SN12C renal it was 98.6%. Besides, the growth with UO-31 renal is 85.7%; with ACHN renal it was 104%; in the assay with CAKI-1 renal, 106%; in the assay on A498 renal, 79.2%; with CCRF-CEM leukemia, 82.8%; with MOLT-4 leukemia, 102%.
Regarding `COCC(N)=O`, the growth with HCT-15 colon was 100%; with HT29 colon, 102%; in the assay with SNB-75 CNS it was 102%; in the assay with SNB-19 CNS it was 107%; in the assay with U251 CNS, 104%; with PC-3 prostate, 94.6%. Further, the growth with SK-MEL-5 melanoma is 102%; in the assay on LOX IMVI melanoma it was 99.7%; in the assay on SK-MEL-28 melanoma, 121%; in the assay with SK-MEL-2 melanoma, 95.9%; with EKVX NSCLC, 109%; in the assay with SN12C renal, 108%. The growth with UO-31 renal is 85.2%; in the assay with TK-10 renal, 102%; with ACHN renal, 102%; with CAKI-1 renal it was 104%; in the assay on A498 renal, 96.6%; in the assay on MOLT-4 leukemia it was 98.5%.
On to `Cc1cccc2ccccc12`, for which the growth with HCT-15 colon was 92.9%; in the assay on HT29 colon, 95.8%; in the assay with SNB-75 CNS, 86.8%; in the assay on SNB-19 CNS, 103%; in the assay on U251 CNS, 102%; in the assay on PC-3 prostate it was 95.5%. Moreover, the growth in the assay on SK-MEL-5 melanoma is 100%; with LOX IMVI melanoma, 99.4%; with SK-MEL-28 melanoma, 98.2%; with SK-MEL-2 melanoma, 106%; with SN12C renal, 100%; in the assay on UO-31 renal, 86.8%. Moreover, the growth was 103% in the assay with TK-10 renal, 99.7% in the assay on ACHN renal, 91.6% with CAKI-1 renal and 102% with CCRF-CEM leukemia.
